High-throughput results deposited in PubChem by Buhrlage Lab, Dana-Farber Cancer Institute and Novartis Institutes for BioMedical Research (Cambridge, Mass).
An excerpt weighted towards active compounds, which were near 11% of everything screened.
USP30 inh: inhibitors of human USP30 deubiquitinase; AID 1645860; inhibition, % at 25 µM; purified USP30, Ub-rhodamine cleavage fluorescence; Q70CQ3; 5.3% of 47,000 active
USP28 block: inhibitors of human USP28 deubiquitinase. AID 1645857. inhibition, % at 25 µM. purified USP28, Ub-rhodamine cleavage fluorescence, 30 min. 3% of 47,000 active
USP17 block: inhibitors of human USP17 deubiquitinase. purified USP17, Ub-rhodamine cleavage fluorescence, 3 h. A8MUK1. inhibition, % at 50 µM. 6.5% of 47,000 active
Target sequence (A8MUK1 whole entry, looked up): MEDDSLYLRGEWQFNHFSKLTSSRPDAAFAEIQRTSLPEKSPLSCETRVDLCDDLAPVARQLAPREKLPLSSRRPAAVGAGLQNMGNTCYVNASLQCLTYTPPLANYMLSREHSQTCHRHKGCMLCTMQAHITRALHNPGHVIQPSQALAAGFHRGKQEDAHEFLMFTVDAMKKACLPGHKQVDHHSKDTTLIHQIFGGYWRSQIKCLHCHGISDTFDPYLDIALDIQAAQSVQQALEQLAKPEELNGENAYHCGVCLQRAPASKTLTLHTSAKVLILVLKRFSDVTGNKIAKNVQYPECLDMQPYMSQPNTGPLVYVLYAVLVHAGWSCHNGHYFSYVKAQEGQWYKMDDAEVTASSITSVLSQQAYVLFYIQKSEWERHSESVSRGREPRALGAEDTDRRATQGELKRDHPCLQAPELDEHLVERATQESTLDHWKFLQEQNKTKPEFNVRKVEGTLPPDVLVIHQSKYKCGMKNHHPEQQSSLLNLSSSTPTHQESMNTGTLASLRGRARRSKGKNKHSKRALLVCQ
Of the large screens only hits and unclear results are named; the others gave an inactive call. No stated cut-off is given here; in the data, active means inhibition above about 30%; inactive means the rest.

Cc1ccc2c(c1)c(=O)c(C(=O)c1ccccc1)cn2CC(=O)Nc1ccc2c(c1)OCO2	none
COc1ccc(Cn2c(=O)n(C)c3ncncc32)cc1F	none
COc1ccc(NC(=O)C(C)Sc2nc(N)cc(N)n2)cc1 (stereo unspecified)	none (no result: USP30 inh, USP28 block)
COc1ccc(Cn2ccc3nc(N4CCOCC4)c(C#N)cc3c2=O)cc1	USP30 inh 54, USP28 block 31, USP17 block 68
O=C(COC(=O)c1n[nH]c2ccccc12)Nc1ccc2c(c1)CCC2	none
O=C(Nc1cccnc1)c1[nH]nc2c1COc1ccccc1-2	none
O=S(=O)(c1ccccc1)c1nnn2c1nc(NCc1ccc(Cl)cc1)c1ccccc12	USP17 block 42.2
O=c1cc(-c2cncc(Br)c2)nc(-c2ccccc2)[nH]1	USP30 inh 30 (no result: USP17 block)
Cc1cccc(N2C(=O)/C(=C\c3ccc(N4CCOCC4)s3)c3ccccc3C2=O)c1	USP17 block 42
COCCCn1c(C(=O)Nc2cccc(OC)c2)cc2c(=O)n3cccc(C)c3nc21	none
Cc1ccc(Nc2nc(N3CCCC3)nc3c2cnn3C)cc1Cl	none
CS(=O)(=O)NC1CCCN(C(=O)Nc2cccc3ccccc23)C1 (stereo unspecified)	USP17 block 87
Cc1c(OCc2ccccc2)noc1C1CCN(C(=O)C(C)C)CC1	none (no result: USP30 inh, USP28 block)
COc1cc(C2C3=C(CC(c4ccccc4)CC3=O)Nc3ccccc3N2C(=O)C2CC2)cc(OC)c1OC (stereo unspecified)	USP17 block 45
Cc1ccc(S(=O)(=O)Nc2ccc(S(=O)(=O)Nc3ccc(F)cc3)cc2)cc1	none
O=C(CCCn1c(=O)[nH]c2ccccc2c1=O)N1CCC(Cc2ccccc2)CC1	none
Cc1cc(SCc2nnc(-c3ccc([N+](=O)[O-])c(C)c3)o2)c(C)cc1Cl	none
O=C(NCc1ccc(N2CCCC2=O)cc1)c1cnc2ccccc2n1	none
O=C(CCc1nnc2n(Cc3ccccc3)c(=O)c3ccccc3n12)NCc1cccnc1	USP30 inh 37.6
O=C(O)c1c(CNCC2CCCO2)c2ccccc2n1Cc1ccccc1F (stereo unspecified)	none (no result: USP17 block)
O=C(CCc1nnc2ccc(N3CCCC3)nn12)N1CCCC1	none
Cc1ccc(NC(=O)CNC(=O)c2cc3ccccc3o2)cc1F	none
COc1cccc(C(=O)Nc2ccc3c(c2)N(C(C)=O)CCC3)c1	none
CCOC(=O)N1CCN(c2nc3c(c(=O)n(C)c(=O)n3C)n2CCSc2nnnn2-c2ccccc2)CC1	none
COc1ccc(NC(=O)c2ncoc2-c2cccs2)c(OC)c1	USP17 block 46
Cc1cnnn1-c1ccc(C(=O)Nc2ccccc2F)cc1	USP30 inh 34.0
CCOc1ccc(-c2nc3c(cnn3-c3ccccc3)c(=O)[nH]2)cc1	USP17 block 37
COc1ccc(-c2ocnc2C(=O)NCc2ccc(F)cc2)cc1OC	none
CC(C)NC(=O)CNC(=O)c1nc(-c2ccc3cc[nH]c3c2)no1	none
CC(C)CC1NC(=O)C2CC(O)CN2C1=O (stereo unspecified)	USP30 inh 37
Cc1nnc2ccc(-c3noc(COc4ccc(F)cc4)n3)cn12	none
CN1C[C@H]2C3(CCN(C(=O)Nc4ccccc4)CC3)CC[C@@]2(C(=O)N(C)C)C1	none (no result: USP17 block)
CCOC(=O)C1=C(COc2ccccc2[N+](=O)[O-])NC(=O)NC1C (stereo unspecified)	none
COc1ccc(C(CC(=O)Nc2ccccc2OC)n2cccc2)cc1 (stereo unspecified)	none
O=C(CNC(=O)c1cc2ccccc2o1)Nc1cccc(F)c1	USP30 inh 46
Cc1ccc(NC(=O)Cc2nnc3c(-c4nc(C5CC5)no4)cccn23)cc1	USP30 inh 36, USP17 block 52
Cc1ccc(-n2nnc(C(=O)NCCO)c2-c2ccco2)cc1	none
COc1ccc(NC(=O)C2CCCN(S(=O)(=O)N3CCC(C)CC3)C2)cc1 (stereo unspecified)	USP17 block 38
COc1ccc(CC(=O)N2CCN(S(=O)(=O)c3ccc4c(c3)OCCCO4)CC2)cc1	none
O=C(CCc1c[nH]c2ccccc12)Nc1ccc(N2CCOCC2)cc1	USP30 inh 33, USP28 block 62, USP17 block 60
CNc1ccc(Oc2nc(F)c(Cl)c3c2N(CC2CCCO2)CCS3(=O)=O)cc1 (stereo unspecified)	none
COc1cc(OC)cc(C(=O)Nc2cnc(-c3ccccc3)nc2)c1	USP17 block 52.0
O=C(c1ccncc1)N1CC[C@@H]2Oc3ccccc3S(=O)(=O)N(CC3CC3)[C@H]2CC1	none
Cc1cccc(C(=O)Nc2ccc3c(c2)C(=O)N(C)c2ccccc2O3)c1	USP28 block 46.8
Cc1cccc(C)c1NC(=O)CSc1nnc(-c2cc3ccccc3[nH]2)o1	none
Cn1c(=O)c2c(nc(N3CCN(C(=O)c4ccco4)CC3)n2CCSc2nnnn2-c2ccccc2)n(C)c1=O	USP30 inh 37.5
Cc1ccc(CCNCc2c(C(=O)O)n(Cc3ccccc3F)c3ccccc23)cc1	none (no result: USP30 inh, USP28 block)
CC(=O)Nc1ccc(C)n(CC(=O)N2CCN(c3ccccn3)CC2)c1=O	none
COc1ccc(C(C)=O)cc1CSc1nc2ccccc2c(=O)n1C1CCCC1	none (no result: USP30 inh, USP28 block)
COC(=O)c1ccc(NC(=O)c2ccc(-n3nncc3C)cc2)cc1	none
O=C(CCc1nnc2n(Cc3ccccc3)c(=O)c3ccccc3n12)N1CCC(Cc2ccccc2)CC1	USP30 inh 38.1
COCCn1c(C2CCCCC2)nc2c(c(=O)c3ccccc3n2C)c1=O	none
Cc1ccc2nc(C)cc(C(=O)NCc3ccc(C)o3)c2c1	none
Cc1cc(Cl)ccc1OC(C)C(=O)OCC(=O)Nc1ccc2[nH]c(=O)[nH]c2c1 (stereo unspecified)	none
CCN1CCCn2cc(S(=O)(=O)NCc3ccc(C)o3)cc2C1=O	none
Cc1ccc(C)c(NC(=O)Cn2cccc(S(=O)(=O)N3CCCCCC3)c2=O)c1	none
CC(Sc1ccc(NC(=O)/C=C/c2ccccc2)cc1)C(=O)Nc1ccc2ccccc2c1 (stereo unspecified)	none (no result: USP17 block)
COc1ccc(-c2csc(C)n2)cc1S(=O)(=O)N1CCOCC1	none
O=C(CSc1ccc2nnc(CCNS(=O)(=O)c3ccccc3)n2n1)Nc1ccc(OC(F)(F)F)cc1	none
Cc1ccc(C(=O)Nc2ccc3c(c2)C(=O)N(C)c2ccccc2O3)cc1C	USP28 block 54.8
CC(=O)c1ccc(N2CCN(C(=O)c3cc(Cl)c4c(c3)OCCO4)CC2)cc1	USP30 inh 34, USP17 block 64
CCc1nnc2n1CC(c1ccc(NC(=O)c3sc(C)nc3C)cc1)CC2 (stereo unspecified)	none
COc1cccc(/C=C/c2nc(C#N)c(N3CCN(C(=O)c4ccc(F)cc4)CC3)o2)c1	none
Cn1ccc2c(cc(C(=O)NCc3ccccc3F)n2C)c1=O	none
O=C1N(Cc2ccc(F)cc2)CCN1c1ccc2c(c1)CCC2	USP30 inh 31, USP28 block 52
Cc1cccc(NCc2cc(=O)n3cccc(C)c3n2)c1C	none
O=C(Nc1cccc(F)c1)C1CCCN(S(=O)(=O)N2CCCCCC2)C1 (stereo unspecified)	USP17 block 53
